Only some compounds are listed: those with a hit (about 19% of all), similar ones and a draw of the others.
DT40 TDP1 CPT: DT40-hTDP1 cell growth loss with CPT; Potency, µM (top dose mostly 46.2 µM), most hits filed as inhibitors; 12% of 420,000 active; chicken DT40 Tdp1-/-;hTDP1 cells + 20 nM CPT, ATP luminescence, 48 h; AID 686979; note: nearly all actives have a fitted effect of over 55% in size
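Chicken DT40 Tdp1-/- cells stably complemented with human TDP1 were seeded at 400 cells/well in medium containing 20 nM camptothecin, exposed to pin-transferred compounds, and grown at 37 °C for at least 48 hr. Viability was read as ATP luminescence.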
IL-1B inflam inh: blocks inflammasome-driven IL-1 beta release | THP-1 LPS/ATP IL-1B secretion, AlphaLISA, 16 h; active compounds read low | activity change, % at 57.5 µM | 4.7% of 360,000 active; in the data active = activity change below about -50%; inconclusive = mostly about -30% to -49%
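Secreted IL-1B measured by AlphaLISA bead assay after 16 h compound exposure of THP-1 cells; compounds (final up to 57.5 uM) added 1 h before LPS (250 ng/mL) and ATP (1.25 mM) stimulation; lower signal means less secretion.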
DT40 TDP1 no CPT: qHTS for Inhibitors of human tyrosyl-DNA phosphodiesterase 1 (TDP1): qHTS in cells in absence of CPT | AID 686978, 2013 | Potency, µM (doses to about 46.2 µM), actives largely listed as inhibitors | DT40 Tdp1-/- hTDP1 cells, no CPT, ATP luminescence, 48 h | 15% of 420,000 active; note: nearly all actives have a fitted effect of over 55% in size
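Cells were dispensed at 400 per well, compounds added by pin tool, plates incubated ≥48 hr at 37 °C, then CellTiter-Glo added for 30 min at room temperature before luminescence reading. Line: DT40 Tdp1-/- complemented with hTDP1; camptothecin omitted.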
HT1080-NT tox: kills 2HG-producing HT-1080-NT fibrosarcoma cells. AID 686970. 1.6% of 360,000 active. Potency, µM (top dose mostly 46.1 µM), most hits filed as cytotoxic. HT-1080-NT fibrosarcoma viability, CellTiter-Glo ATP luminescence, 48 h;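 note: NT is the 2HG producing partner of a matched IDH1 knockdown line; nearly all actives have a fitted effect of over 55% in size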
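Luminescent CellTiter-Glo readout after 48 hours of compound exposure at 37 degrees C defined viability of HT-1080-NT cells. Activity was normalized to DMSO wells and cell-free media wells; concentration-response curves were fitted and assigned curve classes.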
HT1080 IDH1KD tx: toxicity to HT-1080 IDH1 knockdown cells (counter line); HT-1080 IDH1 knockdown viability, ATP luminescence, 48 h; Potency, µM (highest dose often 46.1 µM), most hits filed as cytotoxic; 2% of 360,000 active; AID 686971
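Knockdown cells (IDH1KD HT-1080) received compounds 2 h after plating at 750 cells/well and were kept 48 h at 37 °C in 5% FBS RPMI. A CellTiter-Glo luminescence read gave % activity for curve fitting.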
A number is an active result; 0 = inactive; ? = inconclusive; - = not tested or not shown; [ ] = another dose, or the depositor's remark. Unless noted, calls come from the whole dose curve; as a rule, active = well fitted curve in the direction sought with a large enough effect; inconclusive = small, poorly fitted or top-dose-only effect, or another doubt; inactive = no such curve, though single readings can be large; an effect the other way counts as inactive or inconclusive.

SMILES	DT40 TDP1 CPT	IL-1B inflam inh	DT40 TDP1 no CPT	HT1080-NT tox	HT1080 IDH1KD tx
Cc1cc2c(cc(C(=O)OCC(=O)NCc3cccs3)n2C(C)C)o1	0.82µM	0	0.73µM	1µM	?
CN1CCN(c2ccc(-c3cccc(NC(=O)COc4ccc(Cl)cc4)c3)nn2)CC1	?	-70	?	0	0
COc1ccc(OC)c2[nH]c(=O)c(CCNS(=O)(=O)c3ccc(F)cc3)cc12	0	0	0	0	0
OC(c1ccc(F)c(F)c1)c1nc(-c2ccncc2)cs1 (configuration not stated)	8.2µM	0	8.2µM	0	?
CC(OC(=O)c1cc2sccc2n1C)C(=O)NCCc1ccccc1 (configuration not stated)	14.6µM	0	17.8µM	?	?
COc1cc(/C=N/N=C2/SCC(=O)N2c2ccc(O)cc2)ccc1O	9.2µM	0	20.6µM	0	0
CC1=C(/C=C/C(=O)O)C(C)(C)CCC1	0	0	0	0	0
C/C(=N\NC(=O)c1csc(C)c1C)c1ccco1	10.3µM	0	20.6µM	0	0
COc1ccc(N(C)S(=O)(=O)c2cccc(C(=O)Nc3cccc(C(=O)NC4CC4)c3)c2)cc1	15µM	0	16µM	0	0
CC(=O)Nc1ccc(CCCCc2ccc(NC(C)=O)cc2)cc1	0	0	0	0	0
c1ccc(COc2cccc(-c3cc4nc(NCCc5ccncc5)ccn4n3)c2)cc1	14.6µM	-59.8	13µM	18.4µM	23.1µM
COc1ccc2nnc(-c3ccccc3)n2n1	0	0	0	0	0
C[C@]12c3[nH]c4cc(-c5ccco5)ccc4c3CCN1C(=O)[C@@H](CC(=O)NCCc1ccccn1)C[C@@H]2C(=O)N1CCCCC1	?	-108	?	0	0
O=C(O)Cc1coc2ccc3ccccc3c12	0	0	0	0	0
CCCc1[nH]nc2c1C(c1cc(OC)cc(OC)c1)C(C#N)=C(N)O2 (configuration not stated)	0	?	0	0	0
CCS(=O)(=O)c1ncc(Cl)c(C(=O)Nc2ccc(S(=O)(=O)N(C)c3ccccc3)cc2)n1	0.731µM	-103.5	0.651µM	2.59µM	3.66µM
COc1ccc(-c2noc(-c3ccc(NCc4cccnc4)c([N+](=O)[O-])c3)n2)cc1	?	-	0	-	-
Fc1ccc2c(c1)C(c1ccncc1)=NNC(c1ccccc1)=N2	0	0	?	0	0
COc1cccc(/C=N/NC(=O)c2cc3c(OC)cccc3[nH]2)c1OC	0	0	7.3µM	0	0
O=C(NNC(=O)c1ccc(Br)o1)c1csc(N2CCOCC2)n1	0	0	0	0	0
Cc1nn(-c2ccccc2)c(C)c1NC(=O)COc1ccc(C#N)cc1	?	0	12µM	0	0
Cc1ccc(-n2ncc3c2CC(C)(C)CC3NC(=O)c2c(C)noc2C)cc1 (configuration not stated)	?	0	?	0	0
Cn1nc(-c2ccc(Cl)cc2)c2cc(C(=O)NCC3CCCO3)sc21 (configuration not stated)	?	?	?	?	0
CCN(CC)c1ccc2c(c1)OC(N)=C(C#N)C2c1cccnc1 (configuration not stated)	0.0206µM	-101.1	0.0366µM	?	0.231µM
CC(=O)Nc1ccc(SC[C@H](Cc2ccccc2)N2CC[C@@H](O)CCC2=O)cc1	0	0	0	0	0
SMILES	DT40 TDP1 CPT	IL-1B inflam inh	DT40 TDP1 no CPT	HT1080-NT tox	HT1080 IDH1KD tx
CCCCCCCCCCCCCCCC(=O)C(F)(F)F	0	-	0	-	-
Cc1ccccc1/C=N/N1CCN(c2ccccc2)CC1	0	0	0	0	0
CCN1CCCC1CN(Cc1cc2ccc(C)cc2[nH]c1=O)C(=S)Nc1ccc(OC)cc1OC (configuration not stated)	?	-52	?	?	?
CC(=O)c1ccc(Oc2ncnc(N)c2[N+](=O)[O-])cc1	23.1µM	0	?	0	0
COc1ccc(Cl)cc1C(=O)Nc1ccc(NC(=O)C(C)C)cc1	18.4µM	-59.8	18.4µM	0	?
O=Cc1cc([N+](=O)[O-])ccc1N1CCN(Cc2ccc3c(c2)OCO3)CC1	0	-64	?	0	0
Fc1ccc(Nc2c3c(nc4ccccc24)CCC3)cc1	5.17µM	-95.6	10.3µM	16.4µM	?
CCN1CCN(c2nc(-c3cccs3)nc3ccccc23)CC1	0	?	0	0	0
c1ccc(CN2CC[C@@H](Nc3nccn4ccnc34)C2)cc1	?	0	0	0	0
CC(C)S(=O)(=O)c1oc(-c2ccc(F)cc2)nc1S(=O)(=O)c1ccccc1	0.73µM	-	0.46µM	-	-
CC(C)(C)c1cc(C(=O)CCN2CCOCC2)cc(C(C)(C)C)c1O	4.6µM	-101	7.3µM	?	?
S=C(NC1CCCC1)NN1CCOCC1	0	0	0	0	0
CCN(CC)CCN(C(=O)c1ccco1)c1nc2c(C)c(C)ccc2s1	23.1µM	-	20.6µM	-	-
O=C(NCc1nc2ccccc2[nH]1)C1=C[C@H](C2CCCCC2)C[C@H](OCc2ccc(CO)cc2)O1	12µM	0	16µM	?	?
O=c1ccn(C2CCCO2)c(=O)[nH]1 (configuration not stated)	0	0	14.6µM	0	0
CC(=O)N1c2ccc(S(=O)(=O)N3CCCC3)cc2CC1C(=O)NCc1ccc(N(C)C)cc1 (configuration not stated)	0	0	0	0	0
COc1cc(C(=O)Nc2ccc(C#N)cc2)c([N+](=O)[O-])cc1OC	0	0	?	0	0
COc1ccc(C(=O)N2CCN(c3cccc(C)c3C)CC2)cc1S(=O)(=O)NC1CC1	?	0	23.1µM	0	0
COc1cccc(CNC(=O)Cc2csc(NC(=O)Nc3ccccc3OC)n2)c1	?	0	21µM	0	0
Cc1cccc(S(=O)(=O)Nc2ccc(-n3c(C)nc4ccccc4c3=O)cc2)c1	?	0	23.1µM	0	0
Cc1cc(C)c(O)c(NC(=S)NC(=O)Cc2ccccc2)c1	?	0	?	?	?
COc1ccc(C(CC(=O)O)N2Cc3ccccc3C2=O)cc1 (configuration not stated)	0	0	0	0	0
O=C(Nc1cccc(Cl)c1Cl)c1cc2nc(-c3ccc4c(c3)OCO4)cc(C(F)(F)F)n2n1	0	-	0	-	-
Cc1ccc(C(=O)OCC(=O)c2ccc(S(=O)(=O)N3CCCCC3)cc2)o1	0	0	0	0	0
